Our source for the growth values is PubChem BioAssay (NCI).

Holding throughout (assay): NCI-60 one-dose screen, 48 h (100 = growth as untreated, 0 = no growth, -100 = all killed)
In one assay the test system is HT29 colon. As to conditions: 10 µM unless noted.
The next assay relates to SNB-75 CNS. As to conditions: 10 µM unless noted.
In another assay the test system is SNB-19 CNS. The following applies: 10 µM unless noted.
A further assay has as its system U251 CNS. As to conditions: 10 µM unless noted.
The subject of the next assay is PC-3 prostate. The following applies: 10 µM unless noted.
Another assay has as its system SK-MEL-5 melanoma. As to conditions: 10 µM unless noted.
In another assay the test system is UACC-62 melanoma.
A further assay concerns LOX IMVI melanoma. The following applies: 10 µM unless noted.
In another assay the test system is SK-MEL-2 melanoma. The following applies: 10 µM unless noted.
For a further assay, the system named is EKVX NSCLC. The following applies: 10 µM unless noted.
The next assay deals with SN12C renal. The following applies: 10 µM unless noted.
In the next assay the test system is UO-31 renal. As to conditions: 10 µM unless noted.
A further assay relates to ACHN renal. As to conditions: 10 µM unless noted.
The next assay deals with A498 renal. The following applies: 10 µM unless noted.
The next assay has as its system HL-60(TB) leukemia. As to conditions: 10 µM unless noted.
A further assay deals with CCRF-CEM leukemia. As to conditions: 10 µM unless noted.
Another assay has as its system MOLT-4 leukemia. The following applies: 10 µM unless noted.
In the next assay the test system is RPMI-8226 leukemia. As to conditions: 10 µM unless noted.
The next assay deals with SK-MEL-28 melanoma. As to conditions: 10 µM.
For a further assay, the system named is OVCAR-8 ovarian. The following applies: 10 µM.

Each structure is given as a SMILES string. “And” between values parts separate entries of the source, which are not always exact repeats. Identical values can stand only once. The panel holds about 83,000 compounds, 20% with a hit somewhere; the sample as a whole holds those more often.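 Interpretation: 100, growth as untreated; towards 0, rising growth inhibition; 0, no net growth; 0 to -100, cell death. Compounds scoring below 10 were considered active.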 The source made the active and inactive calls.

Regarding `CO[C@H](/C(C)=C/C=C/C(C)=C/c1coc(C)n1)[C@H](C)[C@H]1C[C@@H](O)[C@@]2(C)O[C@H]2/C=C/[C@@H](C)[C@@H]2C[C@@H](CC(=O)O2)C[C@H]2O[C@@H]2C(=O)O1`, the growth in the assay with HT29 colon is -23.2% (active); with SNB-75 CNS it was -46.7% (active); in the assay with SNB-19 CNS it was 21.2% (inactive); in the assay with U251 CNS, 3.46% (active); in the assay with PC-3 prostate it was -14.4% (active); in the assay on SK-MEL-5 melanoma, -18.7% (active). Also, the growth was 8.74% (active) with UACC-62 melanoma (10 µM); 13.1% (inactive) in the assay on LOX IMVI melanoma; 51.4% (inactive) with SK-MEL-2 melanoma; 39.6% (inactive) in the assay on EKVX NSCLC; 48.7% (inactive) in the assay on SN12C renal; 20.7% (inactive) with UO-31 renal. In addition, the growth was -10.3% (active) in the assay with ACHN renal; 26.1% (inactive) in the assay with A498 renal; -36.9% (active) in the assay on HL-60(TB) leukemia; -3.89% (active) with CCRF-CEM leukemia; 9.7% (active) in the assay with MOLT-4 leukemia; -14.5% (active) in the assay on RPMI-8226 leukemia.
`COc1cccc2c1cc([N+](=O)[O-])c1c(C(=O)O)cc3c(c12)OCO3`: the growth in the assay on HT29 colon was 0.29% (active) and -24.5% (active); with SNB-75 CNS it was 79.4% (inactive) and 106% (inactive); in the assay on SNB-19 CNS, 79.3% (inactive) and 97.7% (inactive); in the assay on U251 CNS it was 60.2% (inactive) and 96.7% (inactive); in the assay on PC-3 prostate, 77.3% (inactive) and 73.7% (inactive); in the assay on SK-MEL-5 melanoma, 78.9% (inactive) and 104% (inactive). In addition, the growth was 84.3% (inactive) and 96.5% (inactive) in the assay on UACC-62 melanoma (10 µM); -19.4% (active) and 0.694% (active) in the assay on UACC-62 melanoma (100 µM); 70.4% (inactive) and 99.2% (inactive) in the assay with LOX IMVI melanoma; 99.8% (inactive) in the assay on SK-MEL-28 melanoma; 94.4% (inactive) and 104% (inactive) with SK-MEL-2 melanoma; 84.3% (inactive) and 111% (inactive) in the assay on EKVX NSCLC. Moreover, the growth in the assay on SN12C renal was 65.1% (inactive) and 113% (inactive); in the assay with UO-31 renal, 76.5% (inactive) and 87.8% (inactive); with ACHN renal, 39.1% (inactive) and 96.1% (inactive); in the assay with A498 renal, 87.2% (inactive) and 107% (inactive); in the assay with HL-60(TB) leukemia, 41.6% (inactive) and 79.4% (inactive); with CCRF-CEM leukemia, 45.8% (inactive) and 77.6% (inactive). In addition, the growth with MOLT-4 leukemia is 35.7% (inactive) and 95.9% (inactive); in the assay on RPMI-8226 leukemia, 89.1% (inactive) and 82.3% (inactive); with OVCAR-8 ovarian, 55.2% (inactive).
Turning to `Oc1ccc(Cl)cc1Sc1cc(Cl)ccc1O`, the growth with HL-60(TB) leukemia was 81.8% (inactive).
Turning to `CCC(=O)OC1CCn2c1nc1c2C(=O)C(C)=C(N2CC2)C1=O` (configuration not stated), the growth is 7.71% (active) in the assay on HT29 colon; -87% (active) with SNB-75 CNS; 1.12% (active) in the assay with SNB-19 CNS; -24.2% (active) in the assay with U251 CNS; 8.58% (active) with PC-3 prostate; -98% (active) in the assay on SK-MEL-5 melanoma. In addition, the growth with UACC-62 melanoma (10 µM) is -67.8% (active); with LOX IMVI melanoma, -75.7% (active); in the assay on SK-MEL-28 melanoma, -42.1% (active); with SK-MEL-2 melanoma it was -43.9% (active); in the assay with EKVX NSCLC it was 8.46% (active); with SN12C renal it was -43.9% (active). Also, the growth is -9.18% (active) in the assay with UO-31 renal; -25.3% (active) with ACHN renal; -77.6% (active) with A498 renal; 10.4% (inactive) with HL-60(TB) leukemia; 70.4% (inactive) in the assay with CCRF-CEM leukemia; 70.5% (inactive) in the assay on MOLT-4 leukemia. The growth with RPMI-8226 leukemia was 2.94% (active); in the assay with OVCAR-8 ovarian it was 3.32% (active).
As for `CC[C@@]1(O)C(=O)OCc2c1cc1n(c2=O)Cc2cc3ccccc3nc2-1`, the growth is -31.8% (active) in the assay with HT29 colon; -41.8% (active) in the assay on SNB-75 CNS; -0.517% (active) with SNB-19 CNS; -31.6% (active) in the assay on U251 CNS; -22.3% (active) in the assay on PC-3 prostate; -83.9% (active) in the assay with SK-MEL-5 melanoma. In addition, the growth is -49.1% (active) in the assay with UACC-62 melanoma (10 µM); -62.4% (active) in the assay on LOX IMVI melanoma; -20.7% (active) in the assay on SK-MEL-2 melanoma; 13.5% (inactive) in the assay with EKVX NSCLC; 13.5% (inactive) in the assay with SN12C renal; -59.6% (active) in the assay with UO-31 renal. Further, the growth is -72.6% (active) with ACHN renal; -77.4% (active) with A498 renal; -28.1% (active) with CCRF-CEM leukemia; -17.4% (active) with MOLT-4 leukemia; -39.7% (active) in the assay with RPMI-8226 leukemia.
With `O=C1c2ccccc2C(=O)C(Cl)C1Cl` (configuration not stated), the growth in the assay on HT29 colon was 96.8% (inactive); in the assay with SNB-75 CNS, 54% (inactive); in the assay on SNB-19 CNS, 69.5% (inactive); in the assay with U251 CNS it was 83% (inactive); in the assay on PC-3 prostate, 71.8% (inactive); in the assay on SK-MEL-5 melanoma, 86.3% (inactive). Besides, the growth in the assay with UACC-62 melanoma (10 µM) was 70.9% (inactive); in the assay with SK-MEL-28 melanoma it was 87.9% (inactive); in the assay with SK-MEL-2 melanoma, 111% (inactive); with EKVX NSCLC, -79.6% (active); in the assay with SN12C renal it was 71.4% (inactive); with UO-31 renal it was -98.5% (active). Moreover, the growth was -100% (active) in the assay on ACHN renal; 133% (inactive) with A498 renal; -24.2% (active) in the assay with HL-60(TB) leukemia; -20.8% (active) in the assay with CCRF-CEM leukemia; -8.44% (active) with MOLT-4 leukemia; 31.1% (inactive) with RPMI-8226 leukemia. In the assay with OVCAR-8 ovarian, the growth was 91.9% (inactive).
As to `COC1CC(CC2CCC(C)C(C(C)C(=O)O)O2)OC2(OC(C)(C3CCC(C)(C4OC(C5OC(O)(CO)C(C)CC5C)CC4C)O3)CC2C)C1C` (configuration not stated), the growth in the assay with HT29 colon was -0.662% (active); in the assay on SNB-75 CNS it was -60.6% (active); with SNB-19 CNS it was -2.87% (active); in the assay with U251 CNS, 3.01% (active); in the assay with PC-3 prostate, 5.39% (active); in the assay on SK-MEL-5 melanoma, -96.3% (active). For the same compound, the growth in the assay with UACC-62 melanoma (10 µM) was -98.8% (active); in the assay on LOX IMVI melanoma, 11.3% (inactive); with SK-MEL-2 melanoma, -61.3% (active); in the assay on EKVX NSCLC it was 19.1% (inactive); in the assay on SN12C renal, 17.1% (inactive); in the assay with UO-31 renal, 13.3% (inactive). Besides, the growth in the assay on ACHN renal was 16.2% (inactive); in the assay with A498 renal it was -68.8% (active); in the assay on HL-60(TB) leukemia, -56% (active); with CCRF-CEM leukemia, -27.1% (active); in the assay with MOLT-4 leukemia, -36.2% (active); in the assay with RPMI-8226 leukemia, -45% (active).
As for `Oc1cccc2cccnc12`, the growth is 51.8% (inactive) and 106% (inactive) with HT29 colon; 101% (inactive) and 106% (inactive) and 89.6% (inactive) in the assay with SNB-75 CNS; 95.1% (inactive) and 108% (inactive) and 102% (inactive) in the assay on SNB-19 CNS; 72.3% (inactive) and 99.1% (inactive) and 106% (inactive) in the assay with U251 CNS; 86.9% (inactive) and 97.3% (inactive) and 92.3% (inactive) in the assay on PC-3 prostate; 97.2% (inactive) and 99.9% (inactive) and 110% (inactive) in the assay with SK-MEL-5 melanoma. Also, the growth in the assay with UACC-62 melanoma (10 µM) was 97.2% (inactive) and 94.1% (inactive); with LOX IMVI melanoma it was 71.9% (inactive) and 99.1% (inactive) and 107% (inactive); with SK-MEL-28 melanoma, 97.2% (inactive) and 107% (inactive) and 106% (inactive); in the assay on SK-MEL-2 melanoma it was 99% (inactive) and 102% (inactive) and 101% (inactive); with EKVX NSCLC, 93% (inactive) and 110% (inactive) and 103% (inactive); in the assay with SN12C renal, 89.6% (inactive) and 103% (inactive) and 99.6% (inactive). Further, the growth was 74.2% (inactive) and 94.4% (inactive) and 80.2% (inactive) in the assay with UO-31 renal; 83.5% (inactive) and 117% (inactive) and 96% (inactive) with ACHN renal; 137% (inactive) and 99.4% (inactive) and 83.7% (inactive) in the assay with A498 renal; 98.8% (inactive) and 114% (inactive) and 78.2% (inactive) in the assay with HL-60(TB) leukemia; 48.8% (inactive) and 99.2% (inactive) and 96% (inactive) with CCRF-CEM leukemia; 60.2% (inactive) and 110% (inactive) and 97.8% (inactive) in the assay with MOLT-4 leukemia. Further, the growth with RPMI-8226 leukemia was 84% (inactive) and 97.1% (inactive); with OVCAR-8 ovarian, 81.9% (inactive) and 101% (inactive) and 105% (inactive).
Consider `CC[C@@]1(O)C[C@H](OC2CC(N(C)C)C(OC3CC(O)C(OC4CCC(=O)C(C)O4)C(C)O3)C(C)O2)c2c(cc3c(c2O)C(=O)c2c(O)ccc(O)c2C3=O)[C@H]1C(=O)OC` (some centres not stated), for which the growth is -47.4% (active) in the assay on HT29 colon; -37.1% (active) in the assay on SNB-75 CNS; 25.7% (inactive) with SNB-19 CNS; -38.3% (active) in the assay with U251 CNS; -24.5% (active) in the assay on PC-3 prostate; -24.9% (active) in the assay on SK-MEL-5 melanoma. Besides, the growth with UACC-62 melanoma (10 µM) is -72.9% (active); with LOX IMVI melanoma it was -68.8% (active); in the assay on SK-MEL-2 melanoma, -40.2% (active); with EKVX NSCLC, 17.6% (inactive); in the assay with SN12C renal, 24.3% (inactive); in the assay with UO-31 renal it was -57.2% (active). Further, the growth was -86.9% (active) in the assay on ACHN renal; -78.6% (active) in the assay with A498 renal; -9.74% (active) in the assay with HL-60(TB) leukemia; 4.1% (active) in the assay on CCRF-CEM leukemia; 7.32% (active) with MOLT-4 leukemia; -33.9% (active) in the assay on RPMI-8226 leukemia.
